Tests used:
Test in all cases: PBM binding z-score (relative to random genomic background probes); higher = stronger binding; sequences stand for … in GC…GCGATTGACAGCGTAGAATGAAGG
[1] = test system: FXR:RXRa (NR concentration 270 nM, RXRa partner concentration 90 nM)
How it was run: (§1)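 Ligand-free nuclear receptor dimers were bound for 1 h to custom Agilent 4×180K protein-binding microarrays. Detection used antibodies against each partner (one per run). Binding z-scores rest on regression-normalized fluorescence, with random background probes as the reference.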

[2] = test system: LXRa:RXRa (NR concentration 270 nM, RXRa partner concentration 90 nM)
How it was run: as §1

[3] = test system: LXRa homodimer (NR concentration 270 nM)
How it was run: as §1

[4] = test system: LXRb:RXRa (NR concentration 270 nM, RXRa partner concentration 90 nM)
How it was run: as §1

[5] = test system: LXRb homodimer (NR concentration 270 nM)
How it was run: as §1

[6] = test system: PPARa:RXRa (NR concentration 270 nM, RXRa partner concentration 90 nM)
How it was run: as §1

[7] = test system: PPARg:RXRa (NR concentration 180 nM, RXRa partner concentration 90 nM)
How it was run: as §1

[8] = test system: PPARg:RXRa 270nM:90nM, anti-RXR (NR concentration 270 nM, RXRa partner concentration 90 nM)
How it was run: as §1

[9] = test system: PPARg:RXRa 30nM:10nM, anti-RXR (NR concentration 30 nM, RXRa partner concentration 10 nM)
How it was run: as §1

[10] = test system: PPARg:RXRa 90nM:30nM, anti-RXR (NR concentration 90 nM, RXRa partner concentration 30 nM)
How it was run: as §1

[11] = test system: PPARg:RXRa DBDmut IVT, anti-RXR (DBD mutation: RXRa K156A/R161A, NR concentration 270 nM, RXRa partner concentration 90 nM)
How it was run: as §1

[12] = test system: PPARg:RXRa IVT, anti-PPARg (NR concentration 270 nM, RXRa partner concentration 90 nM)
How it was run: as §1

[13] = test system: PPARg DBDmut:RXRa IVT, anti-PPARg (DBD mutation: PPARg1 K132A/R137A, NR concentration 270 nM, RXRa partner concentration 90 nM)
How it was run: as §1

[14] = test system: PPARg DBDmut IVT, anti-PPARg (DBD mutation: PPARg1 K132A/R137A, NR concentration 270 nM)
How it was run: as §1

[15] = test system: PPARg homodimer (NR concentration 180 nM)
How it was run: as §1

[16] = test system: PXR:RXRa (NR concentration 270 nM, RXRa partner concentration 90 nM)
How it was run: as §1

[17] = test system: PXR homodimer (NR concentration 270 nM)
How it was run: as §1

[18] = test system: RARa:RXR (NR concentration 270 nM, RXRa partner concentration 90 nM)
How it was run: as §1

[19] = test system: RARa homodimer (NR concentration 270 nM)
How it was run: as §1

[20] = test system: RARb:RXRa (NR concentration 270 nM, RXRa partner concentration 90 nM)
How it was run: as §1

Q: TCTATTAGTTGAAGGGCTACCGACGAGTCCGTTT was tested. Which PBM binding z-score [1] did it give?
A: 0.932

Q: What about the PBM binding z-score [2] of the same sequence?
A: 0.924

Q: And the PBM binding z-score [3]?
A: 0.312

Q: What about the PBM binding z-score [4] of the same sequence?
A: 0.431

Q: What about the PBM binding z-score [5] of the same sequence?
A: 0.511

Q: And the PBM binding z-score [6]?
A: 0.594

Q: And the PBM binding z-score [7]?
A: -0.151

Q: And the PBM binding z-score [8]?
A: 2.01

Q: And the PBM binding z-score [9]?
A: 3.62

Q: What about the PBM binding z-score [10] of the same sequence?
A: 2.96

Q: What about the PBM binding z-score [11] of the same sequence?
A: 2.41

Q: What about the PBM binding z-score [12] of the same sequence?
A: 0.0404

Q: And the PBM binding z-score [13]?
A: 0.251

Q: What about the PBM binding z-score [14] of the same sequence?
A: -0.451

Q: And the PBM binding z-score [15]?
A: 1.24

Q: And the PBM binding z-score [16]?
A: 0.647

Q: What about the PBM binding z-score [17] of the same sequence?
A: 0.375

Q: And the PBM binding z-score [18]?
A: 0.611

Q: What about the PBM binding z-score [19] of the same sequence?
A: 1.16

Q: What about the PBM binding z-score [20] of the same sequence?
A: 0.525

Q: What does the source list for GGAACGAGGGCATTCGAGTGGATAGCATGGCGAT?
A: PBM binding z-score [1]: 0.825; PBM binding z-score [2]: 0.32; PBM binding z-score [3]: -0.525; PBM binding z-score [4]: -0.0544; PBM binding z-score [5]: -0.833; PBM binding z-score [6]: 1.13; PBM binding z-score [7]: 0.858; PBM binding z-score [8]: 0.594; PBM binding z-score [9]: -0.34; PBM binding z-score [10]: -0.0101; PBM binding z-score [11]: 2.7; PBM binding z-score [12]: 1.91; PBM binding z-score [13]: 0.297; PBM binding z-score [14]: -0.551; PBM binding z-score [15]: -0.225; PBM binding z-score [16]: 0.6; PBM binding z-score [17]: -0.278; PBM binding z-score [18]: 0.17; PBM binding z-score [19]: -0.0575; PBM binding z-score [20]: 1.74

Q: Which PBM binding z-score [1] does the source give for CCTACTGGGCAACGAAAGGTCATTGATTCAGTGA here?
A: 3.6

Q: And the PBM binding z-score [2]?
A: 5.33

Q: What about the PBM binding z-score [3] of the same sequence?
A: 5.51

Q: What about the PBM binding z-score [4] of the same sequence?
A: 4.2

Q: And the PBM binding z-score [5]?
A: 0.197

Q: And the PBM binding z-score [6]?
A: 4.2

Q: What about the PBM binding z-score [7] of the same sequence?
A: 2.1

Q: And the PBM binding z-score [8]?
A: 3.54

Q: And the PBM binding z-score [9]?
A: 0.974

Q: What about the PBM binding z-score [10] of the same sequence?
A: 2.72

Q: What about the PBM binding z-score [11] of the same sequence?
A: 2.25

Q: And the PBM binding z-score [12]?
A: 2.56

Q: And the PBM binding z-score [13]?
A: -0.412

Q: And the PBM binding z-score [14]?
A: 0.102

Q: What about the PBM binding z-score [15] of the same sequence?
A: 3.81

Q: What about the PBM binding z-score [16] of the same sequence?
A: 5.18

Q: What about the PBM binding z-score [17] of the same sequence?
A: 1.89

Q: And the PBM binding z-score [18]?
A: 5.49

Q: What about the PBM binding z-score [19] of the same sequence?
A: 2.52

Q: What about the PBM binding z-score [20] of the same sequence?
A: 3.96

Q: TAGTCTAGGTCATTCAGGGGCCAGTATAGAAAGC was tested. Which PBM binding z-score [1] did it give?
A: 4.17

Q: What about the PBM binding z-score [2] of the same sequence?
A: 4.28

Q: And the PBM binding z-score [3]?
A: 2.05

Q: What about the PBM binding z-score [4] of the same sequence?
A: 3.15

Q: What about the PBM binding z-score [5] of the same sequence?
A: 3.06

Q: And the PBM binding z-score [6]?
A: 4.05

Q: What about the PBM binding z-score [7] of the same sequence?
A: 4.7

Q: What about the PBM binding z-score [8] of the same sequence?
A: 4.38

Q: And the PBM binding z-score [9]?
A: 2.33

Q: What about the PBM binding z-score [10] of the same sequence?
A: 3.77

Q: And the PBM binding z-score [11]?
A: 5.32

Q: What about the PBM binding z-score [12] of the same sequence?
A: 5.97

Q: What about the PBM binding z-score [13] of the same sequence?
A: 1.69

Q: And the PBM binding z-score [14]?
A: 1.74

Q: And the PBM binding z-score [15]?
A: 2.29

Q: What about the PBM binding z-score [16] of the same sequence?
A: 2.53

Q: What about the PBM binding z-score [17] of the same sequence?
A: 0.48

Q: What about the PBM binding z-score [18] of the same sequence?
A: 3.32

Q: And the PBM binding z-score [19]?
A: 0.639

Q: And the PBM binding z-score [20]?
A: 3.73

Q: Which PBM binding z-score [1] does the source give for GCAGACAGGTGAAACGCAGGTCACTCAGGGTGGC here?
A: 1.55

Q: And the PBM binding z-score [2]?
A: 2.05

Q: What about the PBM binding z-score [3] of the same sequence?
A: 0.579

Q: What about the PBM binding z-score [4] of the same sequence?
A: 1.27

Q: And the PBM binding z-score [5]?
A: -0.88

Q: What about the PBM binding z-score [6] of the same sequence?
A: 2.57

Q: What about the PBM binding z-score [7] of the same sequence?
A: 0.931

Q: And the PBM binding z-score [8]?
A: 1.01

Q: What about the PBM binding z-score [9] of the same sequence?
A: -0.357

Q: What about the PBM binding z-score [10] of the same sequence?
A: 0.0435

Q: And the PBM binding z-score [11]?
A: 0.839

Q: And the PBM binding z-score [12]?
A: 1.6

Q: And the PBM binding z-score [13]?
A: -0.584

Q: What about the PBM binding z-score [14] of the same sequence?
A: -0.0986

Q: What about the PBM binding z-score [15] of the same sequence?
A: 1.32

Q: And the PBM binding z-score [16]?
A: 2.65

Q: And the PBM binding z-score [17]?
A: -0.357

Q: And the PBM binding z-score [18]?
A: 3.45

Q: What about the PBM binding z-score [19] of the same sequence?
A: -0.516

Q: What about the PBM binding z-score [20] of the same sequence?
A: 2.44

Q: Which PBM binding z-score [1] does the source give for CCTCGGAGGACAACAGGAGGTCCGAGCTGCCAGA here?
A: -0.13

Q: What about the PBM binding z-score [2] of the same sequence?
A: -0.509

Q: What about the PBM binding z-score [3] of the same sequence?
A: -0.575

Q: What about the PBM binding z-score [4] of the same sequence?
A: -1.1

Q: What about the PBM binding z-score [5] of the same sequence?
A: -0.867

Q: And the PBM binding z-score [6]?
A: -0.795

Q: And the PBM binding z-score [7]?
A: -0.182

Q: What about the PBM binding z-score [8] of the same sequence?
A: -0.921

Q: And the PBM binding z-score [9]?
A: -0.862

Q: What about the PBM binding z-score [10] of the same sequence?
A: -0.99

Q: What about the PBM binding z-score [11] of the same sequence?
A: -0.427

Q: And the PBM binding z-score [12]?
A: -0.95

Q: And the PBM binding z-score [13]?
A: -1.85

Q: What about the PBM binding z-score [14] of the same sequence?
A: -2.01

Q: What about the PBM binding z-score [15] of the same sequence?
A: -0.576

Q: What about the PBM binding z-score [16] of the same sequence?
A: -0.914

Q: And the PBM binding z-score [17]?
A: -0.768

Q: And the PBM binding z-score [18]?
A: -0.793

Q: And the PBM binding z-score [19]?
A: -0.318

Q: What about the PBM binding z-score [20] of the same sequence?
A: 1.1

Q: With AGAACGAGGGCAATGAGTTGAAAGCACGGGTGGC as the sequence, how does the PBM binding z-score [1] read?
A: 0.345

Q: What about the PBM binding z-score [2] of the same sequence?
A: 0.43

Q: What about the PBM binding z-score [3] of the same sequence?
A: -0.528

Q: And the PBM binding z-score [4]?
A: -0.0192

Q: What about the PBM binding z-score [5] of the same sequence?
A: -0.804

Q: What about the PBM binding z-score [6] of the same sequence?
A: 1.57

Q: And the PBM binding z-score [7]?
A: 1.36

Q: And the PBM binding z-score [8]?
A: 1.21

Q: What about the PBM binding z-score [9] of the same sequence?
A: -0.135

Q: What about the PBM binding z-score [10] of the same sequence?
A: 0.569

Q: What about the PBM binding z-score [11] of the same sequence?
A: 3.01

Q: What about the PBM binding z-score [12] of the same sequence?
A: 2.76

Q: And the PBM binding z-score [13]?
A: 0.626

Q: What about the PBM binding z-score [14] of the same sequence?
A: -0.78

Q: And the PBM binding z-score [15]?
A: 0.52

Q: And the PBM binding z-score [16]?
A: 1.67

Q: And the PBM binding z-score [17]?
A: 5.02

Q: What about the PBM binding z-score [18] of the same sequence?
A: 0.551

Q: What about the PBM binding z-score [19] of the same sequence?
A: -0.34

Q: And the PBM binding z-score [20]?
A: 2.03

Source: the supplement of paper PMC6555819
